# From PubChem BioAssay AID1347430 (National Center for Advancing Translational Sciences (NCATS), 2020)
# The whole screen tested about 91,000 compounds, of which about 130 (0.14%) were called active. Another 3% or so got no clear call; they are omitted. Calls come from the whole dose curve; as a rule, active = well fitted inhibition curve with a large enough effect; inconclusive = small, poorly fitted or top-dose-only effect; inactive = flat fitted curve, though single readings scatter. The full list was thinned out, with actives kept by preference.
# Tested on: Uracil-DNA glycosylase
# Test: Primary qHTS assay for inhibitors of Activation Induced Cytidine Deaminase (AID): UDG Counterscreen signal; note: nearly all actives have a fitted effect of over 65% in size
# Details: FRET deamination/UDG coupled assay, UDG read, 4 h; series mostly up to 115 µM; activity change, negative = inhibition: at the top concentration
# Description: Assay Provider (PI) Patricia Gearhart Ph.D.
# National Institute on Aging
# National Institute of Health (NIH), Bethesda, MD
# Assay Provider (PI) Rahul Kohli Ph.D.
# Perelman School of Medicine
# University of Pennsylvania, Philadelphia, PA
# Activation-Induced Deaminase (AID) is a cytosine deaminase which converts cytosine into uracil within stretches of ssDNA. The presence of uracil in DNA initiates a cascade of mutagenic DNA repair to introduce point mutations and DNA double strand breaks. Specific targeting of AID to the immunoglobulin heavy chain loci (Igh) promotes mutagenesis in the antibody variable region for somatic hypermutation (SHM) or switch regions leading to class switch recombination (CSR). However, AID also plays a role in accumulating unnecessary mutations across the genome. Mis-targeting of AID results in the initiation of tumor development and leads to greater drug resistance among cancer cells when continually expressed. To identify an AID inhibitor, a small molecule library will be screened in collaboration with NCATS core facility at NIH. To confirm biological function, inhibitors will be examined in an in vitro murine B-cell activation assay and subsequent secondary validation screens. Top molecules will be further screened to identify inhibitory efficacy against a wild type primary splenocytes assay. Using these approaches, we hope to identify a small molecule with great efficacy and low toxicity for use as a molecular probe to further characterize AID's intricacies, or even as a therapeutic.
# A FRET based analysis of cytosine deamination, was developed to identify potential inhibitors of AID catalytic activity. This screen has two signal output, Read 1 evaluates the AID inhibition response. The second readout (Read 2) evaluates UDG response and is uses as a counterscreen to exclude false positive inhibitors. Inhibition in AID and inactivity in the UDG signal is the desired outcome for this assay.
# SEQUENCE No. (e.g., 1, 2, 3, etc.); […] (e.g., Cells, Incubation, Reagent, etc.); VALUE; DESCRIPTION
# 1a; Reagent; 3 uL; [4/3x] 1 uM AID/2.67 U/mL UDG
# 1b; Reagent; 3 uL; 2 U/mL UDG
# 1c; Reagent; 3 uL; 1 uM AID
# 2a; Compound; 46 nL; Follow-up plates (0.64 uM - 10 mM)
# 2b; Control; 46 nL; ATA ([…] - 10 mM)
# 3; Time; 10 min; incubation at room temperature
# 5; Time; 4 hr; incubation at room temperature
# 6; Reagent; 4 uL; [2x] 250 mM NaOH
# 7; Time; 15 sec; centrifuge at 1000 rpm
# 8; Time; 30 min; incubation at room temperature
# 9a; Detection; fluorescence (Read 1: AID); EnVision (PerkinElmer) plate reader, 540 excitation and 590 emission filters
# 9b; Detection; fluorescence (Read 2: UDG); EnVision (PerkinElmer) plate reader, 560 excitation and 665 emission filters
# NOTES (numbers refer to sequence above)
# 1a; Reagents were dispensed in a medium-binding black solid-bottom Greiner plates (789176F) using a BioRptr liquid dispenser. Dispense 3 uL of [4/3x] 1 uM AID (provided by Kohli lab) and [4/3x] 2 U/mL UDG (NEB M0280L) into columns 1, 2, 5 to 48.
# 1b; Dispense 3 uL of [4/3x] 2 U/mL UDG into column 3.
# 1c; Dispense 3 uL of [4/3x] 1 uM AID into column 4.
# 2a; Compound (7-points [uM] (0.64; 3.2; 16; 80; 400; 2,000; 10,000; 20,000) double pin-transferred (Dip Factor = 2) using the Kalypsys (Wako USA) pintool equipped with a 1536 pinhead for a final concentration range of 7.32 nM - 114 uM.
# 2b; 10 mM Aurintricarboxylic Acid (Sigma A1895) (ATA, 8-point, n = 2, 1:2.5 dilution in column 2) double pin-transferred (Dip Factor = 2) using the Kalypsys (Wako USA) pintool equipped with a 1536 pinhead for a [final] range of 186 nM - 114 uM.
# 3; Room temperature incubation.
# 4; Dispense 1 uL of substrate mixture from the Kohli lab [4x] […] DJC20 and [4x] 250 nM DJC23 into columns 1 to 48 .
# 5; Room temperature incubation.
# 6; Dispense 4 uL of substrate mixture [2x] 250 mM NaOH into columns 1 to 48.
# 7; Centrifugation step to remove bubbles.
# 8; Room temperature incubation
# 9a; Fluorescence signal (column label AID) was read using the EnVision plate reader. […]
# % is set by controls: 0 for no effect and ±100 for the full control effect.
row,SMILES,"activity change, negative = inhibition"
1,CCCn1nc(C(=O)OCC(N)=O)c2ccccc2c1=O,2.78% (inactive)
2,O=C(O)c1ccc(CSc2cccc(Cl)c2)cc1,-2.1% (inactive)
3,CCc1ccc(Sc2cc(C(=O)NC3CCCC3)c3ccccc3n2)cc1,2.07% (inactive)
4,O=C(CCc1ncc(-c2ccc(F)cc2)o1)NCc1ccc(OC(F)F)cc1,7.08% (inactive)
5,CCCCCCCCOC(=O)/C(C#N)=C/c1ccc(-c2cccc(C(F)(F)F)c2)o1,-7.64% (inactive)
6,CC1CCN(C(=O)CSc2nnc(-c3ccco3)n2N)CC1,3.21% (inactive)
7,Fc1ccc(/C=N/N=C/c2ccc(F)cc2F)c(F)c1,0.601% (inactive)
8,N#C/C(=C/c1ccccc1OC(F)F)c1nc2cc(C(F)(F)F)ccc2s1,-13.5% (inactive)
9,COc1ccc(NC(=O)COc2ccc(F)cc2)c2cccnc12,4.14% (inactive)
10,Nc1ccc(C(=O)O)cn1,-0.258% (inactive)
11,Cc1ccc2c(COC(=O)C3CCCO3)cc(=O)oc2c1C (stereo not drawn),0.708% (inactive)
12,O=C(NCc1ccc2c(c1)OCO2)c1cccc(N2CCCN(Cc3ccc(F)cc3)C2=O)c1,3.74% (inactive)
13,O=C(CCC1CCCCC1)Nc1cccc(F)c1,-0.33% (inactive)
14,COc1cccc(NC(=O)C2(C#N)CCCC2)c1,-4.53% (inactive)
15,O=C(Nc1cccc(S(=O)(=O)N2CCCC2)c1)c1n[nH]c2ccccc12,-0.902% (inactive)
16,CC(OC(=O)c1cc(=O)c2ccccc2o1)C(=O)Nc1cc(C(F)(F)F)ccc1Cl (stereo not drawn),3.41% (inactive)
17,CC(=O)N(Cc1ccc2[nH]ccc2c1)C1CC1,12.3% (inactive)
18,CCCNc1c(NC(=O)C(C)C)c(=O)oc2ccccc12,-1.43% (inactive)
19,C=CCNC(=O)NC(=O)CN(C)Cc1ccc(-c2ccc(Br)cc2)o1,2% (inactive)
20,O=C(NCc1coc(-c2cccs2)n1)c1cccc(C(F)(F)F)c1,-14.5% (inactive)
21,Cn1nc(C(=O)Nc2ccc(C(F)(F)F)cc2)c2ccccc2c1=O,-3.73% (inactive)
22,O=C(CSc1ncnc2ccccc12)Nc1ccc(Cl)c(C(F)(F)F)c1,-1.99% (inactive)

row,SMILES,"activity change, negative = inhibition"
1,CCCCC(CC)CNc1ncnc2sccc12 (stereo not drawn),-2.93% (inactive)
2,COc1ccc(CN(Cc2cc(=O)oc3cc(C)c(C)cc23)C2CC2)cc1,-3.27% (inactive)
3,O=C(O)c1cccnc1SC(F)(F)F,5.69% (inactive)
4,Cc1c(-c2ccccc2)[o+]c2ccccc2c1C#Cc1ccccc1,-12.2% (inactive)
5,CC(C)c1cccc(C(C)C)c1-n1ccnc1,0.0082% (inactive)
6,O=C(Nc1cc(C(F)(F)F)ccc1Cl)c1c(F)cccc1F,-10.2% (inactive)
7,CCc1nn2c(=O)cc(CN3CCCCC3C)nc2s1 (stereo not drawn),-6.52% (inactive)
8,COc1cc(CNC(=O)C(C)Oc2ccccc2)ccn1 (stereo not drawn),2.82% (inactive)
9,O=C(CCC1CCCC1)NCCc1cccnc1,-8.17% (inactive)
10,COCC(C)n1c(COc2ccccc2F)nnc1SCC(C)C (stereo not drawn),1.84% (inactive)
11,COCCn1c(C)cc(C(=O)C(=O)Nc2nnc(COc3cc(C)ccc3C)s2)c1C,-9% (inactive)
12,CC(C)=CC(=O)Nc1ccccc1SC1CCCC1,-4.3% (inactive)
13,COCCNC(=S)NNC(=O)Cc1ccc(OC)c(OC)c1,-11.8% (inactive)
14,COc1cc(SC)ccc1C(=O)Oc1cccc(F)c1,-2.38% (inactive)
15,COc1cccc2cc(/C=C(/C#N)c3nc4ccccc4[nH]3)oc12,2.17% (inactive)
16,CCN(CC)S(=O)(=O)c1cc(NC(=O)c2n[nH]c3ccccc23)ccc1C,8.71% (inactive)
17,CNCCC(F)(F)F,-1.7% (inactive)
18,COc1ccccc1Oc1c(C)oc2cc(OC(=O)c3ccc4c(c3)OCO4)ccc2c1=O,12.7% (inactive)
19,Cc1ccc(C(CNC(=O)c2cc(-c3ccccc3)on2)N2CCC(C)CC2)o1 (stereo not drawn),-1.82% (inactive)
20,CC(C)CNC(=O)CSc1nnc(COc2ccccc2Cl)o1,-6.81% (inactive)
21,Fc1ccc(NCC23CC4CC(CC(C4)C2)C3)cc1,-2.91% (inactive)
